Usually AC50 stands for the concentration giving half of the maximal activity seen.

Several values for one entry are separate records, joined by “and”; a condition that tells them apart may be missing. Equal values may be shown once. A structure can be active in one record and inactive in another. Activity calls are given as the source filed them. The calls were made as follows: active = hit-call score of the fitted dose curve at least 0.9, where 1 is the maximum; inactive = score below 0.9.

Read-out in experiment [1]: Interleukin-1 alpha (IL1a), IL1A (gene 3552)
Description: BSK_KF3CT_IL1a: BioMAP Diversity Plus: KF3CT Assay for Interleukin-1 alpha (IL1a) Biomarker Activity (AID 2283070). The note with it: primary human keratinocytes with fibroblasts; actives raise or lower the signal. The method, boiled down:
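Primary skin co-culture (keratinocytes, foreskin fibroblasts), 24 h exposure; ELISA for IL-1a; bidirectional curve fit vs DMSO.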

Read-out in experiment [2]: TIMP metallopeptidase inhibitor 2 (TIMP2), TIMP2 (gene 7077)
Description: BSK_KF3CT_TIMP2: BioMAP Diversity Plus: KF3CT Assay for TIMP metallopeptidase inhibitor 2 (TIMP2) Biomarker Activity (AID 2283071). Conditions: primary human keratinocytes with fibroblasts; actives raise or lower the signal. Summed up: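 ELISA readout of TIMP-2 in keratinocyte plus foreskin fibroblast co-cultures (human skin primary cells), 24 h post-dose. Gain or loss of signal fitted relative to DMSO.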

Read-out in experiment [3]: C-C motif chemokine 2 (Homo sapiens) (UniProt P13500)
Description: BSK_KF3CT_MCP1: BioMAP Diversity Plus: KF3CT Assay for Monocyte Chemoattractant Protein 1 (MCP1/CCL2) Biomarker Activity (AID 2283073). Conditions: primary human keratinocytes with fibroblasts; actives raise or lower the signal. The method, boiled down:
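ELISA read-out of MCP-1, 24 h post-dose, in primary human skin keratinocytes co-cultured with fibroblasts. Parallel SRB staining monitors cytotoxicity; changes fitted both directions relative to DMSO.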

Read-out in experiment [4]: Matrix Metallopeptidase 9 (MMP9), MMP9 (gene 4318)
Nature of the experiment: BSK_KF3CT_MMP9: BioMAP Diversity Plus: KF3CT Assay for Matrix Metallopeptidase 9 (MMP9) Biomarker Activity (AID 2283074).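 As to AC50: MMP9 protein level quantified by ELISA in the co-culture.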 The note with it: primary human keratinocytes with fibroblasts; actives raise or lower the signal. Summed up: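 ELISA read-out of MMP-9 at 24 h post-dosing in a co-culture of human skin keratinocytes and foreskin fibroblasts. Gain or loss of signal was fitted in both directions against DMSO.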

Read-out in experiment [5]: CD40, CD40 (gene 958)
Description: BSK_LPS_CD40: BioMAP Diversity Plus: LPS Assay for CD40 Biomarker Activity (AID 2283076). Conditions: primary human HUVEC with PBMC; actives raise or lower the signal. The method, boiled down:
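In the LPS system of human endothelial cells with peripheral blood mononuclear cells, CD40 levels were read by ELISA 24 h post-treatment. Signal changes in either direction were fitted against the DMSO baseline, with parallel SRB protein staining.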

Read-out in experiment [6]: E-selectin (Homo sapiens) (UniProt P16581)
Nature of the experiment: BSK_LPS_Eselectin: BioMAP Diversity Plus: LPS Assay for Eselectin Biomarker Activity (AID 2283077). Conditions: primary human HUVEC with PBMC; actives raise or lower the signal. Summed up: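 E-selectin ELISA on LPS-stimulated endothelial cell/PBMC co-cultures, read 24 h post-treatment; gains and losses fitted against DMSO. Parallel SRB staining (0.1% SRB after 10% TCA fixation, 560 nm) flags overt cytotoxicity.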

Experiment [7] is described as follows: BSK_LPS_SRB: Viability Assessment in the BioMAP Diversity Plus: LPS Assay (AID 2283079).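 Also: total protein by sulforhodamine B absorbance as a cytotoxicity measure; measured one day after compound addition.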 Conditions: primary human HUVEC with PBMC. Summed up: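 SRB viability endpoint: cells fixed with 10% TCA, stained with 0.1% SRB, read at 560 nm, 24 h post-dose. HUVEC/PBMC co-culture; signal change in either direction scored relative to DMSO.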
Read-out in experiment [8]: Interleukin-1 alpha (IL1a), IL1A (gene 3552)
Nature of the experiment: BSK_LPS_IL1a: BioMAP Diversity Plus: LPS Assay for Interleukin-1 alpha (IL1a) Biomarker Activity (AID 2283080). The note with it: primary human HUVEC with PBMC; actives raise or lower the signal. The method, boiled down:
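Readout is IL-1a level by ELISA, 24 h post-dose, fitted as gain or loss relative to DMSO. System: LPS-activated human primary co-culture of vascular endothelium and peripheral blood mononuclear cells, with parallel SRB total-protein cytotoxicity.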

Read-out in experiment [9]: Monocyte Chemoattractant Protein-1 (MCP1), CCL2 (gene 6347)
Nature of the experiment: BSK_LPS_MCP1: BioMAP Diversity Plus: LPS Assay for Monocyte Chemoattractant Protein-1 (MCP1) Biomarker Activity (AID 2283081).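 As to AC50: secreted MCP-1 protein quantified by ELISA in culture supernatant.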 Conditions: primary human HUVEC with PBMC; actives raise or lower the signal. The method, boiled down:
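Secreted MCP-1 read by ELISA at 24 h post-dosing in an LPS-activated co-culture of endothelial cells with peripheral blood mononuclear cells. Fits run in both directions, DMSO as baseline; parallel SRB staining tracks overt cytotoxicity.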

The nature of experiment [10]: BSK_LPS_PGE2: BioMAP Diversity Plus: LPS Assay for Prostaglandin E2 (PGE2) Biomarker Activity (AID 2283082).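 As to AC50: secreted prostaglandin E2 measured by ELISA in LPS-stimulated co-culture.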 Conditions: primary human HUVEC with PBMC; actives raise or lower the signal. The method, boiled down:
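ELISA read-out of PGE2 from human umbilical vein endothelial cells co-cultured with peripheral blood mononuclear cells under LPS, 24 h post-dose. Gain or loss of signal scored relative to DMSO baseline.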

Read-out in experiment [11]: Macrophage colony-stimulating factor (MCSF), CSF1 (gene 1435)
Description: BSK_LPS_MCSF: BioMAP Diversity Plus: LPS Assay for Macrophage colony-stimulating factor (MCSF) Biomarker Activity (AID 2283083). The note with it: primary human HUVEC with PBMC; actives raise or lower the signal. Summed up: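 Bidirectional fitting against DMSO was applied to M-CSF levels read by ELISA at 24 h post-dose. The system pairs human umbilical vein endothelium with peripheral blood mononuclear cells; parallel SRB staining tracked cytotoxicity.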

Read-out in experiment [12]: Tumor necrosis factor (Homo sapiens) (UniProt P01375)
Nature of the experiment: BSK_LPS_TNFa: BioMAP Diversity Plus: LPS Assay for Tumour Necrosis Factor alpha (TNFa) Biomarker Activity (AID 2283085).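 As to AC50: TNFa protein level quantified by ELISA in the co-culture.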 Conditions: primary human HUVEC with PBMC; actives raise or lower the signal. Summed up:
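HUVEC/PBMC co-culture, LPS-stimulated; 24 h post-dose; TNFa by ELISA; gain or loss of signal fitted bidirectionally vs DMSO baseline.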

Read-out in experiment [13]: Vascular cell adhesion molecule 1 (VCAM1), VCAM1 (gene 7412)
Description: BSK_LPS_VCAM1: BioMAP Diversity Plus: LPS Assay for Vascular cell adhesion molecule 1 (VCAM1) Biomarker Activity (AID 2283086). The note with it: primary human HUVEC with PBMC; actives raise or lower the signal. Summed up:
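ELISA read-out of VCAM-1 at 24 h post-dosing in an LPS-driven HUVEC/PBMC primary human co-culture; gain or loss of signal fitted bidirectionally against DMSO baseline. Cytotoxicity tracked in parallel cultures by SRB total-protein staining.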

Read-out in the next experiment: CD38, CD38 (gene 952)
Nature of the experiment: BSK_SAg_CD38: BioMAP Diversity Plus: SAg Assay for CD38 Biomarker Activity (AID 2283087). Conditions: primary human HUVEC with PBMC; actives raise or lower the signal. Summed up: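 Measures CD38 on a human endothelial/PBMC co-culture driven by SEB and TSST-1, 24 h after compound exposure, using ELISA with fluorescence detection; DMSO defines baseline for bidirectional curve fitting.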

Read-out in a further experiment: CD69, CD69 (gene 969)
Nature of the experiment: BSK_SAg_CD69: BioMAP Diversity Plus: SAg Assay for CD69 Biomarker Activity (AID 2283089). The note with it: primary human HUVEC with PBMC; actives raise or lower the signal. The method, boiled down:
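ELISA, fluorescence read-out: CD69 on human umbilical vein endothelial cell + PBMC co-culture, 24 h post-dosing. Gain or loss of signal fitted bidirectionally against DMSO baseline.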

Read-out in experiment [14]: Transforming growth factor beta 1 (TGFb1), TGFB1 (gene 7040)
Nature of the experiment: BSK_KF3CT_TGFb1: BioMAP Diversity Plus: KF3CT Assay for Transforming growth factor beta 1 (TGFb1) Biomarker Activity (AID 2283072). Conditions: primary human keratinocytes with fibroblasts; actives raise or lower the signal. The method, boiled down: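 Read-out: ELISA for TGF-b1 in keratinocyte/foreskin fibroblast human skin co-culture, 24 h after dosing; bidirectional curve fit vs DMSO baseline; gain or loss of signal scored.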

Read-out in experiment [15]: CD40, CD40 (gene 958)
Description: BSK_SAg_CD40: BioMAP Diversity Plus: SAg Assay for CD40 Biomarker Activity (AID 2283088). Conditions: primary human HUVEC with PBMC; actives raise or lower the signal. The method, boiled down: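 CD40 is measured by fluorescence ELISA in an endothelial/PBMC primary human co-culture at 24 h post-dose. Fitting is bidirectional, DMSO baseline. Parallel SRB staining (560 nm) flags cytotoxicity.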

E-selectin (Homo sapiens), sequence (P16581 whole entry, looked up): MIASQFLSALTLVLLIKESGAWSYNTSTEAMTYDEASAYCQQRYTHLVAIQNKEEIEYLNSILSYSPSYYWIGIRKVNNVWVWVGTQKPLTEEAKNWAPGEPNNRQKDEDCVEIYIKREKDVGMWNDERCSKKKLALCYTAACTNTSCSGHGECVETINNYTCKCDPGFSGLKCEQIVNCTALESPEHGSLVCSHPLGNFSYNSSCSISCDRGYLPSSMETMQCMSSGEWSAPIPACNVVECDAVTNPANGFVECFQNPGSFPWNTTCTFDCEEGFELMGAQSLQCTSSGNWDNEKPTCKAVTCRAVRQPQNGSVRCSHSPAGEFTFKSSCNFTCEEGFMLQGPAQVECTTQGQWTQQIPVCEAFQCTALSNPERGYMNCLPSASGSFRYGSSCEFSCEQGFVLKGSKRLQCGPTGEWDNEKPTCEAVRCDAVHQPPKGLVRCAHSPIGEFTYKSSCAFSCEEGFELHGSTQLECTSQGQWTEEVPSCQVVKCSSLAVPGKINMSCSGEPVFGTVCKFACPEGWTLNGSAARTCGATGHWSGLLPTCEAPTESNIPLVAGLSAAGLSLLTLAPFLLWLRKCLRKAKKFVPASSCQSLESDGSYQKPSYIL
Tumor necrosis factor (Homo sapiens), sequence (P01375 whole entry, looked up): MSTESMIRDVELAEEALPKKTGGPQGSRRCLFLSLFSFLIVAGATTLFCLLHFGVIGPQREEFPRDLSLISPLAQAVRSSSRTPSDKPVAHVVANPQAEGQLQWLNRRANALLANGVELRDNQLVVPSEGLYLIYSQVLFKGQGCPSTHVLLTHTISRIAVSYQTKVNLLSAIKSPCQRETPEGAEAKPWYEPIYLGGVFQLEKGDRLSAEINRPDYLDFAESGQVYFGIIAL

For `C[N+](C)(C)CCCNS(=O)(=O)C(F)(F)C(F)(F)C(F)(F)C(F)(F)C(F)(F)C(F)(F)C(F)(F)C(F)(F)F`, the outcome in experiment [1] is “inactive”; in experiment [2], “inactive”; in experiment [3], “inactive”; in experiment [6] it was “inactive”; in experiment [9], “inactive”; with CD38, CD38 (gene 952), “inactive”. Moreover, in the experiment with CD69, CD69 (gene 969), the outcome was inactive. Also, the AC50 was 30 µM (active) and 44.7 µM (active) in [4]; 42.8 µM (active) and 25.4 µM (active) in the experiment with CD40, CD40 (gene 958) [5]; 48.1 µM (active) in experiment [6]; 22.5 µM (active) and 33.8 µM (active) in experiment [7]; 13.2 µM (active) and 30 µM (active) in experiment [8]; 36.4 µM (active) in experiment [9]. Further, the half-maximal activity concentration (AC50) in experiment [10] was 19.3 µM (active) and 14.8 µM (active); in [11], 46.7 µM (active) and 52.8 µM (active); in experiment [12] it was 41 µM (active) and 28.3 µM (active); in experiment [13] it was 45 µM (active) and 49.6 µM (active).
With `COC(OC)(C(=O)c1ccccc1)c1ccccc1`, the outcome in [1] was “inactive”; in experiment [2], “inactive”; in experiment [14], “inactive”; in experiment [3], “inactive”; in experiment [4] it was “inactive”; in the experiment with CD40, CD40 (gene 958) [5], “inactive”. The outcome in experiment [6], in [7], in experiment [9], in [10], in experiment [11] and in experiment [12] was inactive. Moreover, the outcome in [13] was “inactive”; with CD38, CD38 (gene 952), “inactive”; with CD69, CD69 (gene 969), “inactive”. In addition, in experiment [8], the AC50 is 38.7 nM (active).
Regarding `Nc1nc(N)nc(-c2ccccc2)n1`, the outcome in [1] is “inactive”; in experiment [2], “inactive”; in experiment [3], “inactive”; in experiment [4] it was “inactive”; with CD40, CD40 (gene 958) [5] it was “inactive”; in experiment [6] it was “inactive”. For the same molecule, the result in experiment [7], in experiment [8], in experiment [9], in experiment [10], in [11] and in [12] was inactive. For the same molecule, the outcome was “inactive” in [13]; “inactive” with CD38, CD38 (gene 952); “inactive” with CD40, CD40 (gene 958) [15]; “inactive” with CD69, CD69 (gene 969).
In the case of `C=CC(=O)NC(C)(C)C`, the outcome was “inactive” in [1]; “inactive” in [2]; “inactive” in experiment [14]; “inactive” in experiment [3]; “inactive” in [4]; “inactive” with CD40, CD40 (gene 958) [5]. For the same molecule, the outcome in experiment [6], in experiment [7], in experiment [8], in experiment [9], in experiment [10] and in experiment [11] was inactive. The outcome is “inactive” in experiment [12]; “inactive” in experiment [13]; “inactive” in the experiment with CD38, CD38 (gene 952); “inactive” with CD69, CD69 (gene 969).

The record behind these values is PubChem BioAssay (EPA / NIEHS).
